We go through 36 compounds from PubChem BioAssay.

Structures are written as SMILES.

This assay in a line: compound effects on hepatocellular carcinoma cell viability – HepG2, calcein-AM fluorescence, 48 h, basal, profiling panel (AID 1164). Further: test concentration not given here. As to conditions: higher = more signal.
On to `CC1CC/C=C\[C@H]2OC34C=CCN(C(C)C)C(=O)[C@H]3N(CCO)C(=O)[C@@H]4C2C(=O)O1` (stereo partly specified), for which the z-score is -0.255.

For `C=C(/C(=C/C[C@H](OC(=O)c1ccncc1)c1ccc(CO)o1)c1cnc2ccccc2c1)C(C)C`, the z-score was -0.181.

Regarding `Cc1ccc(F)cc1S(=O)(=O)N[C@@H]1CCN(Cc2ccc(Br)cc2)C1`, the z-score is -0.65.

For `CN1C2C=C(CCCO)C(C3C(=O)N(C(N)=O)C(=O)C32)C1C1CC1` (stereo unspecified), the z-score is 0.592.

Turning to `Cc1ccc(S[C@]2(C(=O)O)CC(=O)N(C3CCCCC3)[C@@H]2c2ccc(CO)cc2I)cc1`, the z-score is -0.561.

Turning to `COCCOC(=O)N1C(=O)[C@@]2(c3cc(C#CC4(O)CCCCCC4)ccc31)[C@H](C(=O)N1CCc3cc(OC)c(OC)cc3C1)[C@H]1C(=O)O[C@H](c3ccccc3)[C@H](c3ccccc3)N1[C@@H]2c1ccc(OCCO)cc1`, the z-score was -0.653.

With `COC(=O)[C@@]1(Cc2ccc(OC)cc2)[C@H]2c3cc(C(=O)N4CCCC4)n(CCc4c[nH]c5ccc(O)cc45)c3C[C@H]2CN1C(=O)c1ccccc1`, the z-score is 0.8.

As to `CN(C)C(=O)[C@]1(CCC(=O)OC(C)(C)C)N=C(c2ccc(OCCCO)cc2)O[C@@H]1c1ccccc1CN=[N+]=[N-]`, the z-score is 0.697.

Turning to `CCOC(=O)C1=CC[C@@H](c2ccccc2)N(S(=O)(=O)c2ccc(C)cc2)[C@H]1c1ccccc1`, the z-score is -0.634.

With `NC(=O)[C@H]1[C@@H]2C(=O)O[C@@H](c3ccccc3)[C@@H](c3ccccc3)N2[C@@H](c2ccc(OCCO)cc2)[C@]12C(=O)Nc1ccc(C#CCCO)cc12`, the z-score is 0.456.

For `CCCCCCCCCC(O)C1C=CC2C(=O)N(c3ccccc3)C(=O)C2N1Nc1cc(OC)c(OC)c(OC)c1` (stereo unspecified), the z-score is -0.777.

With `COc1cc(OC)c(C(O)C2C=CC3C(=O)N(Cc4ccccc4)C(=O)C3N2n2cnnc2)cc1Br` (stereo unspecified), the z-score is -0.161.

On to `O=C1O[C@@H](c2ccccc2)[C@@H](c2ccccc2)N2[C@@H](c3ccc(OCCO)cc3)[C@]3(C(=O)Nc4ccc(C#CC5=CCCCC5)cc43)[C@@H](C(=O)NC[C@H](O)c3ccccc3)[C@H]12`, for which the z-score is 0.348.

`CC(C)[Si](C#CCCCC#N)(O[C@H](c1ccccc1)c1cn(Cc2ccccc2)nn1)C(C)C`: the z-score is -0.213.

On to `CC1=C2[C@@H](CCc3ccccc3)OB(O)C[C@@H]2[C@@H]2C(=O)N(C)C(=O)[C@@H]2C1`, for which the z-score was -0.21.

In the case of `COc1ccc([Si](C)(C)[C@H]2[C@H](CC(=O)N(CCO)Cc3ccccc3)O[C@@]3(C(=O)N(C)c4c(Br)cc(C)cc43)[C@@H]2C)cc1`, the z-score was -4.11.

Take `C=CC[C@@]1(C(=O)NCCCOC)N=C(c2ccc(OCCCO)cc2)O[C@@H]1c1ccccc1N=[N+]=[N-]`: the z-score is -0.465.

Take `COC(=O)C(CC#Cc1ccc2c(c1)[C@]1(C(=O)N2)[C@H](c2ccc(O)cc2)N2[C@H](c3ccccc3)[C@H](c3ccccc3)OC(=O)[C@H]2[C@@H]1C(=O)NC[C@H](O)c1ccccc1)C(=O)OC`: the z-score was -0.045.

In the case of `COc1ccc([Si](C)(C)[C@H]2[C@H](CC(=O)N3Cc4ccccc4C[C@H]3CO)O[C@@]3(C(=O)N(Cc4ccc(N5CCOC5=O)cc4)c4ccccc43)[C@@H]2C)cc1`, the z-score is -0.919.

Take `COC(=O)c1c(CC[C@@H](CO)NC(=O)N[C@@H](C)Cn2cc(-c3ccccn3)nn2)oc(C(C)=O)c1C(=O)OC`: the z-score is -0.239.

As to `COCC(=C=CC[C@H](O)c1ccc(OCCO)cc1)CCO`, the z-score is -0.587.

With `N[C@@H](Cc1ccccc1)C(=O)NCc1cn(Cc2ccccc2)nn1`, the z-score is -0.256.

Take `CCOC(=O)C[C@H]1[C@H](OC(=O)Cc2ccc3c(c2)OCO3)[C@@H](NC(=O)c2ccc3ccccc3n2)c2cc(OCCCO)ccc2N1C(=O)c1ccccc1`: the z-score is 0.731.

`CC(CO)N1C(=O)[C@]2(C)C3C(=O)OCCC/C=C\[C@H]3OC23C=CCN(c2ccc(Cl)cc2)C(=O)[C@@H]13` (stereo partly specified): the z-score is 0.94.

Take `CC(=O)NCCCC[C@@H]1NC(=O)[C@@H]2C[C@H](C(=O)NCCCCCN)[C@H](c3ccc(O)cc3)N2C1=O`: the z-score is -0.512.

On to `COC(=O)[C@@]1(Cc2ccccc2)[C@H]2c3cc(C(=O)N(C)C)n(Cc4ccc(C)o4)c3C[C@H]2CN1C(=O)c1ccccc1`, for which the z-score was -0.735.

As to `CCCC[C@@H](O)C1=C(COc2ccccc2)C[C@H]2C(=O)N(Cc3ccccc3)C(=O)[C@H]2[C@H]1CO`, the z-score is 0.913.

For `COC(=O)C1(CC(C)C)C=C2C(=C(c3ccccc3)C(=O)C2C)CN1` (stereo unspecified), the z-score was 0.0661.

For the compound `COc1ccc(CCNC(=O)[C@@]2(c3ccc([N+](=O)[O-])cc3)CC(=O)N(C3CCCCC3)[C@@H]2c2ccc(CO)cc2)cc1`, the z-score was 1.12.

As to `COCCCNC(=O)[C@@]1(Sc2ccc(C)cc2)CC(=O)N(C2Cc3ccccc3C2)[C@@H]1c1ccc(CO)cc1`, the z-score was -0.603.

With `CS(=O)(=O)CCOC(=O)C1=CC(c2ccc(CO)cc2)=CC(C2CC2)N(Cc2sc3ccccc3c2Cl)C=C1C(=O)OCCS(C)(=O)=O` (stereo unspecified), the z-score was 0.0312.

With `C=CCOC(=O)[C@@H]1[C@H]2C(=O)O[C@H](c3ccccc3)[C@H](c3ccccc3)N2[C@H](c2ccc(OCCOC(=O)[C@@H]3C[C@@H]4C(=O)N[C@@H](CCCC[N+](C)(C)C)C(=O)N4[C@@H]3c3ccc(O)cc3)cc2)[C@@]12C(=O)Nc1ccc(I)cc12`, the z-score is -0.495.

As to `OCCCC1=CC(c2ccc(CN3CCCC3)cc2)N(Cc2cc3c(cc2Br)OCO3)CC1` (stereo unspecified), the z-score is 0.552.

Regarding `CC(c1ccccc1)C(O)C1C=CC2C(=O)N(C)C(=O)C2N1Nc1ccccc1` (stereo unspecified), the z-score is 0.36.

Turning to `CC(C)N1C(=O)C[C@@](C(=O)O)(c2ccc([N+](=O)[O-])cc2)[C@H]1c1ccc(CO)cc1`, the z-score was 0.74.

Turning to `CCCC#C[Si](O[C@H](CC)c1cn([C@H](C)c2ccccc2)nn1)(C(C)C)C(C)C`, the z-score is 0.9.
